# Source: PubChem BioAssay (NCI)
# About 83,000 compounds went through this panel and 20% of them were active in at least one assay; those are over-represented in the sample as a whole.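 Step 1: grow cells in 96-well plates. Step 2: add test compound at a single concentration. Step 3: incubate 48 h. Step 4: record percent growth.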 Unmarked numbers belong to inactive results. The source made the active and inactive calls. Rule for the calls: active = growth percent below 10; inactive = the rest.
# What was measured:
# Assay in all cases: NCI-60 one-dose screen, 48 h (100 = growth as untreated, 0 = no growth, -100 = all killed)
# DU-145 prostate = tested on: DU-145 prostate
# K-562 leukemia = tested on: K-562 leukemia
# MALME-3M melanoma = tested on: MALME-3M melanoma
# MDA-MB-231 breast = tested on: MDA-MB-231 breast
# RXF 393 renal = tested on: RXF 393 renal
# SF-268 CNS = tested on: SF-268 CNS
# SF-295 CNS = tested on: SF-295 CNS
# SF-539 CNS = tested on: SF-539 CNS
# UACC-257 melanoma = conditions: 10 µM unless noted
# M14 melanoma = tested on: M14 melanoma
# HCT-15 colon = tested on: HCT-15 colon
# HT29 colon = tested on: HT29 colon
# SNB-75 CNS = tested on: SNB-75 CNS
# SNB-19 CNS = tested on: SNB-19 CNS
# U251 CNS = conditions: 10 µM unless noted
# PC-3 prostate = conditions: 10 µM unless noted
# SK-MEL-5 melanoma = tested on: SK-MEL-5 melanoma
# UACC-62 melanoma = tested on: UACC-62 melanoma
# LOX IMVI melanoma = tested on: LOX IMVI melanoma
# SK-MEL-28 melanoma = conditions: 10 µM unless noted
compound,measurement,setting,value
Cc1ccc2c(ccc3c[n+]4c5ccccc5ccc4n32)c1,growth,DU-145 prostate; 10 µM unless noted,20.7%
same,growth,K-562 leukemia; 10 µM unless noted,6.39% (active)
same,growth,MALME-3M melanoma; 10 µM unless noted,-45.5% (active)
same,growth,MDA-MB-231 breast; 10 µM unless noted,19.6%
same,growth,RXF 393 renal; 10 µM unless noted,28.9%
same,growth,SF-268 CNS; 10 µM unless noted,1.4% (active)
same,growth,SF-295 CNS; 10 µM unless noted,-1.86% (active)
same,growth,SF-539 CNS; 10 µM unless noted,-3.04% (active)
same,growth,UACC-257 melanoma,-36% (active)
same,growth,M14 melanoma; 10 µM unless noted,2.99% (active)
same,growth,HCT-15 colon; 10 µM unless noted,79.6%
same,growth,HT29 colon; 10 µM unless noted,8.52% (active)
same,growth,SNB-75 CNS; 10 µM unless noted,8.15% (active)
same,growth,SNB-19 CNS; 10 µM unless noted,2.91% (active)
same,growth,U251 CNS,-12.4% (active)
same,growth,PC-3 prostate,8.46% (active)
same,growth,SK-MEL-5 melanoma; 10 µM unless noted,-81% (active)
same,growth,UACC-62 melanoma; 10 µM unless noted,-48.9% (active)
same,growth,LOX IMVI melanoma; 10 µM unless noted,22.5%
same,growth,SK-MEL-28 melanoma,-28.1% (active)
CCCCCCCCCCCCCCCCOP(=O)([O-])OCC[N+](C)(C)C,growth,DU-145 prostate; 10 µM unless noted,82.2%
same,growth,K-562 leukemia; 10 µM unless noted,64.6%
same,growth,MALME-3M melanoma; 10 µM unless noted,74.1%
same,growth,MDA-MB-231 breast; 10 µM unless noted,36.8%
same,growth,RXF 393 renal; 10 µM unless noted,-32.1% (active)
same,growth,SF-268 CNS; 10 µM unless noted,32.5%
same,growth,SF-295 CNS; 10 µM unless noted,28%
same,growth,SF-539 CNS; 10 µM unless noted,55.9%
same,growth,UACC-257 melanoma,76.7%
same,growth,M14 melanoma; 10 µM unless noted,-10.6% (active)
same,growth,HCT-15 colon; 10 µM unless noted,1.44% (active)
same,growth,HT29 colon; 10 µM unless noted,-14% (active)
same,growth,SNB-75 CNS; 10 µM unless noted,44.2%
same,growth,SNB-19 CNS; 10 µM unless noted,-13.3% (active)
same,growth,U251 CNS,8.3% (active)
same,growth,PC-3 prostate,-22.1% (active)
same,growth,SK-MEL-5 melanoma; 10 µM unless noted,59.1%
same,growth,UACC-62 melanoma; 10 µM unless noted,37.6%
same,growth,LOX IMVI melanoma; 10 µM unless noted,27.8%
same,growth,SK-MEL-28 melanoma,98.3%
NC(=S)N/N=C/c1ccc(Cl)s1,growth,DU-145 prostate; 10 µM unless noted,106%
same,growth,K-562 leukemia; 10 µM unless noted,99.5%
same,growth,MALME-3M melanoma; 10 µM unless noted,104%
same,growth,MDA-MB-231 breast; 10 µM unless noted,110%
same,growth,RXF 393 renal; 10 µM unless noted,99.9%
same,growth,SF-268 CNS; 10 µM unless noted,102%
same,growth,SF-295 CNS; 10 µM unless noted,103%
same,growth,SF-539 CNS; 10 µM unless noted,100%
same,growth,UACC-257 melanoma,104%
same,growth,M14 melanoma; 10 µM unless noted,105%
same,growth,HCT-15 colon; 10 µM unless noted,101%
same,growth,HT29 colon; 10 µM unless noted,108%
same,growth,SNB-75 CNS; 10 µM unless noted,108%
same,growth,SNB-19 CNS; 10 µM unless noted,101%
same,growth,U251 CNS,101%
same,growth,PC-3 prostate,101%
same,growth,SK-MEL-5 melanoma; 10 µM unless noted,97.2%
same,growth,UACC-62 melanoma; 10 µM unless noted,101%
O=C1N[C@H]2[C@H](CS[C@H]2CCCCC(=O)N(CCP(c2ccccc2)c2ccccc2)CCP(c2ccccc2)c2ccccc2)N1,growth,DU-145 prostate; 10 µM unless noted,95.6%
same,growth,K-562 leukemia; 10 µM unless noted,69.3%
same,growth,MALME-3M melanoma; 10 µM unless noted,91.7%
same,growth,MDA-MB-231 breast; 10 µM unless noted,80.9%
same,growth,RXF 393 renal; 10 µM unless noted,96.5%
same,growth,SF-268 CNS; 10 µM unless noted,88.8%
same,growth,SF-295 CNS; 10 µM unless noted,83.6%
same,growth,SF-539 CNS; 10 µM unless noted,99.5%
same,growth,UACC-257 melanoma,79.6%
same,growth,M14 melanoma; 10 µM unless noted,97.3%
same,growth,HCT-15 colon; 10 µM unless noted,78.6%
same,growth,HT29 colon; 10 µM unless noted,59.3%
same,growth,SNB-75 CNS; 10 µM unless noted,104%
same,growth,SNB-19 CNS; 10 µM unless noted,75.7%
same,growth,U251 CNS,50.8%
same,growth,PC-3 prostate,71.7%
same,growth,SK-MEL-5 melanoma; 10 µM unless noted,87.8%
same,growth,UACC-62 melanoma; 10 µM unless noted,88.3%
same,growth,LOX IMVI melanoma; 10 µM unless noted,76%
CC1(C)CC([P+](c2ccccc2)(c2ccccc2)c2ccccc2)=NN1,growth,DU-145 prostate; 10 µM unless noted,49.6%
same,growth,K-562 leukemia; 10 µM unless noted,9.92% (active)
same,growth,MALME-3M melanoma; 10 µM unless noted,21.2%
same,growth,MDA-MB-231 breast; 10 µM unless noted,65.4%
same,growth,RXF 393 renal; 10 µM unless noted,59.6%
same,growth,SF-268 CNS; 10 µM unless noted,41.1%
same,growth,SF-295 CNS; 10 µM unless noted,53.2%
same,growth,SF-539 CNS; 10 µM unless noted,51%
same,growth,UACC-257 melanoma,2.89% (active)
same,growth,M14 melanoma; 10 µM unless noted,71.9%
same,growth,HCT-15 colon; 10 µM unless noted,94.3%
same,growth,HT29 colon; 10 µM unless noted,24.9%
same,growth,SNB-75 CNS; 10 µM unless noted,34.3%
same,growth,SNB-19 CNS; 10 µM unless noted,44.5%
same,growth,U251 CNS,25.5%
same,growth,PC-3 prostate,29.1%
same,growth,SK-MEL-5 melanoma; 10 µM unless noted,12.4%
same,growth,UACC-62 melanoma; 10 µM unless noted,32.2%
same,growth,LOX IMVI melanoma; 10 µM unless noted,43.1%
O=C(Nc1cccc(Br)c1)Oc1ccc(Cl)c2cccnc12,growth,DU-145 prostate; 10 µM unless noted,42.2% [100 µM]
same,growth,K-562 leukemia; 10 µM unless noted,10.4% [100 µM]
same,growth,MALME-3M melanoma; 10 µM unless noted,27% [100 µM]
same,growth,MDA-MB-231 breast; 10 µM unless noted,20.1% [100 µM]
same,growth,RXF 393 renal; 10 µM unless noted,51.6% [100 µM]
same,growth,SF-268 CNS; 10 µM unless noted,16.4% [100 µM]
same,growth,SF-295 CNS; 10 µM unless noted,12.1% [100 µM]
same,growth,SF-539 CNS; 10 µM unless noted,9.36% [100 µM] (active)
same,growth,UACC-257 melanoma,7.32% [100 µM] (active)
same,growth,M14 melanoma; 10 µM unless noted,8.2% [100 µM] (active)
same,growth,HCT-15 colon; 10 µM unless noted,10.9% [100 µM]
same,growth,HT29 colon; 10 µM unless noted,70.5% [100 µM]
same,growth,SNB-75 CNS; 10 µM unless noted,3.16% [100 µM] (active)
same,growth,SNB-19 CNS; 10 µM unless noted,27.8% [100 µM]
same,growth,U251 CNS,20.2% [100 µM]
same,growth,PC-3 prostate,20.2% [100 µM]
same,growth,SK-MEL-5 melanoma; 10 µM unless noted,9.3% [100 µM] (active)
same,growth,UACC-62 melanoma; 10 µM unless noted,-30.4% [100 µM] (active)
same,growth,LOX IMVI melanoma; 10 µM unless noted,4.16% [100 µM] (active)
O=C(Nc1c(Cl)cccc1Cl)Oc1cccc2cccnc12,growth,DU-145 prostate; 10 µM,82.5%
same,growth,DU-145 prostate; 100 µM,49.1%
same,growth,K-562 leukemia; 10 µM,11.3%
same,growth,K-562 leukemia; 100 µM,11.1%
same,growth,MALME-3M melanoma; 10 µM,52.8%
same,growth,MALME-3M melanoma; 100 µM,47.5%
same,growth,MDA-MB-231 breast; 10 µM,49.5%
same,growth,MDA-MB-231 breast; 100 µM,20.4%
same,growth,RXF 393 renal; 10 µM,73.3%
same,growth,RXF 393 renal; 100 µM,64.4%
same,growth,SF-268 CNS; 10 µM,51.4%
same,growth,SF-268 CNS; 100 µM,21.7%
same,growth,SF-295 CNS; 10 µM,-11.3% (active)
same,growth,SF-295 CNS; 100 µM,19.6%
same,growth,SF-539 CNS; 10 µM,28.2%
same,growth,SF-539 CNS; 100 µM,22.9%
same,growth,UACC-257 melanoma,-8.59% [100 µM] (active)
same,growth,M14 melanoma; 10 µM,40%
same,growth,M14 melanoma; 100 µM,12.3%
same,growth,HCT-15 colon; 10 µM,27.9%
same,growth,HCT-15 colon; 100 µM,18.3%
same,growth,HT29 colon; 10 µM,79.4%
same,growth,HT29 colon; 100 µM,55.3%
same,growth,SNB-75 CNS; 10 µM,73.1%
same,growth,SNB-75 CNS; 100 µM,20.8%
same,growth,SNB-19 CNS; 10 µM,56.4%
same,growth,SNB-19 CNS; 100 µM,25.8%
same,growth,U251 CNS,19.5% [100 µM]
same,growth,SK-MEL-5 melanoma; 10 µM,55.9%
same,growth,SK-MEL-5 melanoma; 100 µM,14.4%
same,growth,UACC-62 melanoma; 10 µM,20.2%
same,growth,UACC-62 melanoma; 100 µM,-74.8% (active)
same,growth,LOX IMVI melanoma; 10 µM,33.1%
same,growth,LOX IMVI melanoma; 100 µM,7.87% (active)
